# The campaign covered roughly 52,000 compounds. About 4,300 (8.3%) were called active. No stated cut-off is given here; in the data, active means survival mostly below about 52% (no sharp cut-off); inactive means mostly above about 56%. Shown is part of a subset that was picked to be rich in actives.
# Test system: DeltatarO mutant
# Experiment: S. aureus survival, RN4220 and DeltatarO strains – OD600, teichoic acid synthesis inhibitors, primary screen (AID 463173)
# Settings: S. aureus RN4220 wild type/DeltatarO growth, OD600, 18 h, stronger effect = lower value, screened at 18.75 µg/mL (by protocol)
row,SMILES,survival
1,CCc1ccc(C2CC(=O)Nc3cc4c(cc32)OCO4)cc1 (centres undefined),59% (inactive)
2,O=C(NCCc1ccccc1)c1cc2sccc2n1Cc1ccc(F)cc1,72% (inactive)
3,CC(=O)Nc1cc(OC(C)=O)c2nonc2c1OC(C)=O,29% (active)
4,COc1ccc(CNC(=O)C(C)Sc2nc(-c3ccccc3)cc(C(F)(F)F)n2)cc1 (centres undefined),165% (inactive)
5,O=C(c1ccco1)n1nc(-c2ccccc2)nc1NCc1ccc(F)cc1,65% (inactive)
6,O=C(CSc1nc2c(c(=O)[nH]1)CCCC2)Nc1ccc(Br)cc1,58% (inactive)
7,O=C1CSC(=O)N1CCOc1ccc(F)cc1,80% (inactive)
8,CC(C)(Cc1nc2ccccc2[nH]1)c1nc2ccccc2[nH]1,97% (inactive)
9,Cc1cccc(-c2nc3ccccc3n2Cc2ccccc2)c1,0% (active)
10,Cc1ccc(C)c(Nc2nnc(-c3ccc(C)c(S(=O)(=O)N4CCN(C)CC4)c3)c3ccccc23)c1,84% (inactive)
11,O=C(CSc1nc2c([nH]c3ccccc32)c(=O)n1-c1ccccc1F)Nc1cccc(C(F)(F)F)c1,74% (inactive)
12,CC1CCCN(c2nc3c(-c4ccc(Cl)cc4)nnn3c3ccccc23)C1 (centres undefined),87% (inactive)
13,CC(C)C(NS(=O)(=O)c1ccc2c(c1)oc(=O)n2C)C(=O)NCCc1ccccc1 (centres undefined),89% (inactive)
14,CCCCNS(=O)(=O)c1ccc(NC(=O)c2c(-c3ccccc3)noc2C)cc1,101% (inactive)
15,O=C(CN1C(=O)CSC1=O)c1ccccc1,88% (inactive)
16,CCC(C(=O)Nc1ccccc1)n1nc(-c2cc(C)ccc2C)ccc1=O (centres undefined),37% (active)
17,O=C(NC1CC(=O)N(c2ccc(F)cc2)C1)c1ccc(S(=O)(=O)N2CCOCC2)cc1 (centres undefined),93% (inactive)
18,CCOc1ccc(NC(=O)c2cc3nc(-c4ccc(OC)cc4)cc(C(F)(F)F)n3n2)cc1,134% (inactive)
19,CCC(Oc1ccccc1)C(=O)Nc1nnc(S(=O)(=O)Nc2ccccc2)s1 (centres undefined),40% (active)
20,CC(=O)N1c2c(cc(Br)cc2S(=O)(=O)NCc2ccccc2Cl)CC1C (centres undefined),46% (active)
21,Fc1ccc(-c2nc(Nc3cccc(C(F)(F)F)c3)nc3c2COc2ccccc2-3)cc1,54% (inactive)
22,COc1ccccc1NC(=O)CSC1=Nc2ccccc2C2=NC(CC(=O)NCCc3ccccc3)C(=O)N12 (centres undefined),85% (inactive)
23,COc1ccc(-c2noc(CSc3nc4ccc(C)cc4[nH]3)n2)cc1,39% (active)
24,Cc1ccccc1NC(=O)Cn1c(=O)n(Cc2ccccc2)c(=O)c2sc3ccccc3c21,65% (inactive)
25,Fc1ccc(Nc2c(-c3ccccn3)nc3ccc(Cl)cn23)cc1,65% (inactive)

row,SMILES,survival
1,O=C(O)C1C(c2ccccc2)C(C(=O)N2CCCCC2)C1c1ccccc1 (centres undefined),101% (inactive)
2,CCOc1ccc(NS(=O)(=O)c2cc(Br)cc3c2N(C(=O)C2CC2)CC3)cc1,79% (inactive)
3,CCN(CC)CCN(C(=O)c1ccco1)c1nc2c(C)c(C)ccc2s1,77% (inactive)
4,O=C(NCC(c1cccs1)S(=O)(=O)c1ccccc1)c1ccc(C(F)(F)F)cc1 (centres undefined),90% (inactive)
5,CCc1c(C)nc2cc(-c3cc(OC)cc(OC)c3)nn2c1NCCCN(CC)CC,113% (inactive)
6,COc1ccccc1N1CCN(S(=O)(=O)c2ccc(-c3cnc(C4CC4)o3)cc2)CC1,113% (inactive)
7,COc1ccc(NC(=O)CN(C)S(=O)(=O)c2cccc3nsnc23)cc1,106% (inactive)
8,CCCc1nn2c(=O)cc(COC(=O)c3cccc(NC(=O)c4ccc(OCC)cc4)c3)nc2s1,0% (active)
9,COc1ccc(OC)c(NC(=O)c2cc(=O)c3c(C)cc(C)cc3o2)c1,42% (active)
10,O=C(c1ccc(F)cc1F)N1CCC(c2noc(-c3ccc(S(=O)(=O)N4CCCC4)cc3)n2)CC1,97% (inactive)
11,Cc1ccc(C(=O)NCc2ccccc2)cc1NC(=O)c1nsc2ccccc12,84% (inactive)
12,CCOc1ccc(NC(=O)Cn2ncc3c2-c2cc(C)ccc2OC3)cc1,73% (inactive)
13,Cc1ccccc1CNc1nc(N(C)C)nc2c1cnn2C,72% (inactive)
14,O=C(NCc1ccco1)c1ccc2c(c1)N(Cc1ccccc1F)C(=O)c1ccccc1S2=O (centres undefined),90% (inactive)
15,COc1ccccc1-c1noc(-c2ccc(N(C)Cc3ccccc3)c([N+](=O)[O-])c2)n1,36% (active)
16,CC(NC(=O)c1ccccc1)c1nc2ccccc2n1Cc1ccc(Cl)cc1 (centres undefined),83% (inactive)
17,CCOc1ccc(Br)cc1C1NC(=O)c2c(sc3c2CCN(C)C3)N1 (centres undefined),60% (inactive)
18,Cc1ccc2nc(COc3ccccc3NC(=O)c3ccc(F)cc3)cc(=O)n2c1,20% (active)
19,CCCCn1c(NCc2cc(Br)ccc2O)nc2ccccc21,42% (active)
20,CC1CCN(c2nn3c(=O)c(C(=O)NCCc4ccccc4)cnc3s2)CC1,95% (inactive)
21,Cc1cc(C)c(NC(=O)CSc2nccn2-c2cccc(Cl)c2)c(C)c1,73% (inactive)
22,Cc1cc(C)cc(N2C(=O)CS(=O)(=O)C23C(=O)N(Cc2ccccc2)c2ccccc23)c1 (centres undefined),82% (inactive)
23,CCOc1ccc(NC(=O)Cn2cc(S(=O)(=O)N3CCN(c4ccccc4F)CC3)c3ccccc3c2=O)cc1,89% (inactive)
24,Cc1ccc(OCCSc2nc3ccccc3n2CC(=O)N2CCOCC2)cc1,96% (inactive)
25,CCCn1c(=O)c2sccc2n2c(CCCC(=O)NC3CCC(C)CC3)nnc12 (centres undefined),100% (inactive)

row,SMILES,survival
1,O=C(CN1C(=O)c2ccccc2Sc2ccc(C(=O)N3CCOCC3)cc21)Nc1ccc(Cl)cc1F,94% (inactive)
2,Nc1ccc(Cc2nc3ccccc3[nH]2)cc1,86% (inactive)
3,Cc1ccc(NC(=O)c2nnn(Cc3cccc(C(F)(F)F)c3)c2N)c(C)c1,86% (inactive)
4,CCCSc1ncc(Cl)c(C(=O)N(Cc2ccccc2)c2ccc(OC)cc2)n1,45% (active)
5,O=C(Nc1ccc(Cl)cc1)c1cc2nc(-c3ccc4c(c3)OCO4)cc(C(F)(F)F)n2n1,83% (inactive)
6,CCOc1ccc(-n2c(=O)c3c(C)c(C)sc3n(Cc3ccc(C(C)(C)C)cc3)c2=O)cc1,52% (active)
7,COc1ccccc1C(=O)N1c2ccccc2C(C)(c2ccc(Cl)cc2)CC1(C)C (centres undefined),0% (active)
8,O=C(c1ccccc1Cl)N(Cc1ccco1)Cc1ccco1,60% (inactive)
9,O=C(COc1ccc(Cl)cc1)Nc1nnc2n1CCS2,124% (inactive)
10,CN1CCN(C(CNC(=O)C(=O)Nc2ccc(Cl)cc2)c2cccnc2)CC1 (centres undefined),86% (inactive)
11,CCOC(=O)C1CCCN(C(=O)c2cc3c(=O)[nH]c4ccc(C)cc4c3s2)C1 (centres undefined),51% (inactive)
12,Cc1ccc(-n2nc(C(=O)N3CCN(c4cccc(C(F)(F)F)c4)CC3)c3c4ccccc4n(C)c3c2=O)cc1,95% (inactive)
13,Cc1cc(Nc2ccc(F)cc2)nc(-n2nc(C)cc2C)n1,70% (inactive)
14,Cc1cccc(CSc2ncc(Cl)c(C(=O)Nc3nnc(C)s3)n2)c1,73% (inactive)
15,COC(=O)C1=C(N)OC2=C(C(=O)CCC2)C1c1ccc(OC)cc1 (centres undefined),102% (inactive)
16,CC(C)c1ccc(C(=O)Nc2ccc(-c3nc4ccccc4s3)c(Cl)c2)cc1,216% (inactive)
17,Cc1ccc(S(=O)(=O)N2CCCc3cc(NS(=O)(=O)c4ccc(F)cc4)ccc32)cc1,74% (inactive)
18,CCN(c1ccccc1)S(=O)(=O)c1nnc(NC(=O)C2CCCCC2)s1,48% (active)
19,CCOc1ccc(-c2cc(C(=O)NCc3ccc(OCC)c(OC)c3)[nH]n2)cc1,85% (inactive)
20,CCOC(=O)c1cc(S(=O)(=O)Nc2cc(OC)ccc2OC)[nH]n1,119% (inactive)
21,O=C(Cn1c(=O)sc2ccccc21)OCc1ccccc1,83% (inactive)
22,O=c1cc(CSc2n[nH]c(-c3ccccc3)n2)[nH]c2ccccc12,129% (inactive)
23,CCc1nc2c(cnn2-c2ccccc2)c(=O)n1-c1ccc(Br)cc1,86% (inactive)
24,COc1cc2c(cc1OC)C(COc1ccccc1OC)N(C(=O)c1ccc(S(=O)(=O)N3CCCC3)cc1)CC2 (centres undefined),32% (active)
25,CC(=O)c1ccc(-n2c(CCC(=O)O)ccc2-c2cccs2)cc1,65% (inactive)

row,SMILES,survival
1,CC(C)(C)OC(=O)N/N=C/c1cccc(O)c1,79% (inactive)
2,Cc1ccc(CCNC(=O)c2cc3c(s2)-c2c(C)cccc2OC3)cc1,93% (inactive)
3,COc1ccccc1NC(=O)CSC1=Nc2ccccc2C2=NC(CC(=O)NCc3ccccc3)C(=O)N12 (centres undefined),71% (inactive)
4,CCc1ccc(NCc2cc3ccc(OC)cc3n(CC(=O)Nc3c(C)cc(C)cc3C)c2=O)cc1,76% (inactive)
5,CCOc1ccc(-n2nc(CO)c(C(=O)NCc3ccc(Cl)cc3)n2)cc1,43% (active)
6,Cc1cc(C)c(/C=C/c2onc(C)c2S(=O)(=O)N2CCC(C(=O)Nc3ccc(Cl)c(C(F)(F)F)c3)CC2)c(C)c1,67% (inactive)
7,CN(Cc1ccccc1)c1nc2c(S(=O)(=O)c3ccccc3)nnn2c2ccsc12,70% (inactive)
8,COc1ccc(-c2cc(C(F)(F)F)nc(NCc3ccccc3)n2)cc1OC,42% (active)
9,CCN(CC)c1ccc(C(=O)NCc2ccc3c(c2)CCN3C(=O)c2ccc(F)cc2)cc1,84% (inactive)
10,CC(C)(C)c1ccc(-c2nc(SCC(=O)Nc3ccc(Cl)cc3)[nH]c(=O)c2C#N)cc1,-2% (active)
11,CC(=O)c1ccc(NC(=O)CSc2nc(=O)n(Cc3ccccn3)c3c2CCC3)cc1,67% (inactive)
12,Cc1ncc(COC(=O)C(C)C)c2cc(C(=O)Nc3ccccc3C(F)(F)F)c(=O)oc12,134% (inactive)
13,Cc1ccccc1Cn1cnc2nc3c(cc2c1=O)CC(C)CC3 (centres undefined),8% (active)
14,CC(=O)N1CCN(c2ccc(NC(=O)COc3ccc(Cl)c(C)c3)cc2)CC1,68% (inactive)
15,CC1Cc2ccccc2N1C(=O)CSc1nnc(-c2ccccc2Cl)o1 (centres undefined),49% (active)
16,NS(=O)(=O)c1ccc(Nc2nc3nonc3nc2Nc2ccc(S(N)(=O)=O)cc2)cc1,122% (inactive)
17,Cc1cc(C)n(-c2nc(C)c(C)c(=O)n2CC(=O)Nc2ccc(OC(F)(F)F)cc2)n1,90% (inactive)
18,COc1ccc(Cn2ccc3nc(C)c(C(=O)Nc4ccc(OC(F)(F)F)cc4)cc3c2=O)cc1,92% (inactive)
19,CCC(C)OC(=O)/C(C#N)=C/c1ccc(-c2ccc(Br)cc2)o1 (centres undefined),43% (active)
20,O=S(=O)(c1ccc(Br)cc1)c1nc(-c2ccco2)oc1SCc1ccccc1F,44% (active)
21,Cc1ccc(C)c(N2CCN(C(=O)Cn3cnc4nc5c(cc4c3=O)CCCC5)CC2)c1,87% (inactive)
22,Cc1ccc(Nc2c(-c3ccc(Cl)cc3)nc3sccn23)c(C)c1,47% (inactive)
23,CCOC(=O)c1c(C)oc2nc(C)nc(NCC3CCN(Cc4ccccc4C)CC3)c12,86% (inactive)
24,COc1cccc(CNC(=O)CN(c2ccc(C)cc2)S(=O)(=O)N(C)C)c1OC,94% (inactive)

# Reference: PubChem BioAssay AID463173 (ICCB-Longwood Screening Facility, Harvard Medical School, 2010)
